Experiment [1] can be described thus: qHTS of pediatric cancer cell lines to identify multiple opportunities for drug repurposing: Primary screen for LAN-5 cells (AID 1347100). Further: potency means the concentration at half of the fitted maximal effect. The method in brief:
(§1)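 Cells (500-1,000/well) rested 5 h, then received compounds for 48 h; metabolically active cells were measured by CellTiter-Glo luminescence. Final concentrations spanned up to 46 µM (MIPE, 11-point) or 0.59 nM-46 µM (NPC, 8-point) in primary screens, 11-point in follow-ups.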

The nature of experiment [2]: qHTS of pediatric cancer cell lines to identify multiple opportunities for drug repurposing: Primary screen for BT-12 cells (AID 1347101). Further: nearly all actives have a fitted effect of over 25% in size. Further: potency means the concentration at half of the fitted maximal effect. An outline of the steps: as §1
Experiment [3] is described as follows: qHTS of pediatric cancer cell lines to identify multiple opportunities for drug repurposing: Primary screen for Rh18 cells (AID 1347102). Further: nearly all actives have a fitted effect of over 65% in size. An outline of the steps:
as §1
In general terms: In qHTS, concentration-response curves come from the screen itself.

Experiment [4] is described as follows: qHTS of pediatric cancer cell lines to identify multiple opportunities for drug repurposing: Primary screen for OHS-50 cells (AID 1347103). Further: nearly all actives have a fitted effect of over 40% in size. Further: potency means the concentration at half of the fitted maximal effect. An outline of the steps:
as §1

Experiment [5] is described as follows: qHTS of pediatric cancer cell lines to identify multiple opportunities for drug repurposing: Primary screen for RD cells (AID 1347104). Further: nearly all actives have a fitted effect of over 55% in size. Further: potency means the concentration at half of the fitted maximal effect. The method in brief: (§2)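 Cells plated at 500-1,000/well in growth medium, compounds added after 5 h. MIPE tested at 11 points (from 0.78 nM), NPC at 8 points (from 0.59 nM). CellTiter-Glo luminescence after 48 h; concentration-response curves from primary screen.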

The nature of experiment [6]: qHTS of pediatric cancer cell lines to identify multiple opportunities for drug repurposing: Primary screen for MG 63 (6-TG R) cells (AID 1347105). Further: nearly all actives have a fitted effect of over 50% in size. An outline of the steps:
as §2

Experiment [7] is described as follows: qHTS of pediatric cancer cell lines to identify multiple opportunities for drug repurposing: Primary screen for Rh30 cells (AID 1347107). Further: series mostly up to about 46 µM; nearly all actives have a fitted effect of over 75% in size. An outline of the steps:
as §1

Experiment [8] can be described thus: qHTS of pediatric cancer cell lines to identify multiple opportunities for drug repurposing: Primary screen for Rh41 cells (AID 1347108).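 Further: series mostly up to about 46 µM; luminescence drop marks cytotoxic hits; nearly all actives have a fitted effect of over 70% in size.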 An outline of the steps: as §2
Experiment [9] in a line: qHTS of pediatric cancer cell lines to identify multiple opportunities for drug repurposing: Primary screen for control Hh wild type fibroblast cells (AID 1347106).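 Further: series mostly up to about 46 µM; a drop in luminescence marks cytotoxicity and a rise apparent proliferation; nearly all actives have a fitted effect of over 55% in size.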 The method in brief:
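Cells (500-1,000/well) in growth media were settled 5 h at 37 degrees C, then given compounds for 48 h. Viability was read as CellTiter-Glo luminescence. Primary runs used MIPE at 11 points (0.78 nM-46 µM) and NPC at 8 points (0.59 nM-46 µM); follow-ups used 11 points.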

Experiment [10] is described as follows: qHTS of pediatric cancer cell lines to identify multiple opportunities for drug repurposing: Confirmatory screen for NB1643 cells (AID 1347109). Further: nearly all actives have a fitted effect of over 45% in size. The method in brief:
as §1

Experiment [11] in a line: qHTS of pediatric cancer cell lines to identify multiple opportunities for drug repurposing: Confirmatory screen for A673 cells (AID 1347110).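 Further: cells exposed to compound for 48 h before the viability read; nearly all actives have a fitted effect of over 65% in size.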 Further: potency means the concentration at half of the fitted maximal effect. The method in brief: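 Concentration-response curves came straight from titrations: 11 points (0.78 nM to 46 µM) for MIPE and several concentrations (0.59 nM to 46 µM) for NPC in primary, 11 points in follow-up. Readout: ATP luminescence at 48 h.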

The nature of experiment [12]: qHTS of pediatric cancer cell lines to identify multiple opportunities for drug repurposing: Confirmatory screen for LAN-5 cells (AID 1347113). Further: nearly all actives have a fitted effect of over 65% in size. Further: potency means the concentration at half of the fitted maximal effect. The method in brief:
as §1

A short description of experiment [13]: qHTS of pediatric cancer cell lines to identify multiple opportunities for drug repurposing: Confirmatory screen for DAOY cells (AID 1347114). Further: nearly all actives have a fitted effect of over 65% in size. An outline of the steps:
(§3)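 Viability measured as metabolically active cells via CellTiter-Glo luminescence following 48 hours of compound exposure, 11-point dilutions in confirmatory testing. 500-1,000 cells/well plated 5 hours before dosing; controls were DMSO and 2.3 µM bortezomib.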

Experiment [14] in a line: qHTS of pediatric cancer cell lines to identify multiple opportunities for drug repurposing: Confirmatory screen for NB-EBc1 cells (AID 1347115).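 Further: cells exposed to compound for 48 h before the viability read; nearly all actives have a fitted effect of over 45% in size.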 Further: potency means the concentration at half of the fitted maximal effect. The method in brief: as §1
The nature of experiment [15]: qHTS of pediatric cancer cell lines to identify multiple opportunities for drug repurposing: Confirmatory screen for control Hh wild type fibroblast cells (AID 1347121). Further: nearly all actives have a fitted effect of over 70% in size. An outline of the steps: as §1
Experiment [16] is described as follows: qHTS of pediatric cancer cell lines to identify multiple opportunities for drug repurposing: Confirmatory screen for BT-37 cells (AID 1347117). Further: nearly all actives have a fitted effect of over 55% in size. Further: potency means the concentration at half of the fitted maximal effect. The method in brief:
as §1

Experiment [17] in a line: qHTS of pediatric cancer cell lines to identify multiple opportunities for drug repurposing: Confirmatory screen for TC32 cells (AID 1347118). Further: potency means the concentration at half of the fitted maximal effect. The method in brief:
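qHTS, TC32, 48 h drug treatment, CellTiter-Glo luminescence as a proxy for metabolically active cells; primary top concentration 46 µM (MIPE 11-pt, NPC 8-pt); confirmatory 11-pt.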

The nature of experiment [18]: qHTS of pediatric cancer cell lines to identify multiple opportunities for drug repurposing: Confirmatory screen for MG 63 (6-TG R) cells (AID 1347119). Further: nearly all actives have a fitted effect of over 55% in size. An outline of the steps:
as §1

The nature of experiment [19]: qHTS of pediatric cancer cell lines to identify multiple opportunities for drug repurposing: Confirmatory screen for Rh41 cells (AID 1347123).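 Further: 48 h compound exposure; nearly all actives have a fitted effect of over 60% in size.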 Further: potency means the concentration at half of the fitted maximal effect. An outline of the steps: as §1
Experiment [20] in a line: qHTS of pediatric cancer cell lines to identify multiple opportunities for drug repurposing: Confirmatory screen for SJ-GBM2 cells (AID 1347116). Further: nearly all actives have a fitted effect of over 60% in size. An outline of the steps: as §3

Results filed as inconclusive are left out. The source made the active and inactive calls. The call rests on the fitted dose curve; in most records, active means well fitted curve in the direction sought with a large enough effect; inconclusive means small, poorly fitted or top-dose-only effect, or another doubt; inactive means no such curve, though single readings can be large; an effect the other way counts as inactive or inconclusive.

Consider `CCN1CCN(c2cc3c(cc2F)c(=O)c(C(=O)O)cn3C2CC2)CC1`, for which the Potency entry in [1], in [2], in experiment [3], in [4], in experiment [5] and in experiment [6] was “inactive” in each case. Besides, the Potency entry in experiment [7] and in experiment [8] was “inactive” each time.
Turning to `O=c1c(-c2ccccc2)c1-c1ccccc1`, the Potency in [1] was 18.8 µM (active); in experiment [2], 5.5 µM (active); in [4], 13.8 µM (active); in experiment [5], 18.8 µM (active).
In the case of `CCCCCCc1ccc(O)cc1O`, the Potency result in experiment [1], in [2], in experiment [3], in [5], in experiment [6] and in experiment [9] was “inactive” each time. The Potency entry in experiment [7] and in [8] was “inactive” in each case.
As to `CC(=O)Nc1c(I)cc(I)c(C(=O)O)c1I`, the Potency entry in experiment [1], in experiment [2], in experiment [3], in [4], in [5] and in experiment [9] was “inactive” each time. For the same compound, the Potency result in experiment [7] is “inactive”.
Turning to `COc1cc(C(=S)N2CCOCC2)cc(OC)c1OC`, the Potency entry in [1], in [2], in experiment [3], in experiment [4], in experiment [5] and in experiment [6] was “inactive” in each case. The Potency entry in [9] and in experiment [8] was “inactive” throughout.
Consider `CCCCC(=O)O[C@]1(C(=O)CO)CC[C@H]2[C@@H]3CCC4=CC(=O)CC[C@]4(C)[C@H]3[C@@H](O)C[C@@]21C`, for which the Potency result in [1], in [2], in [3], in [5], in [6] and in experiment [9] was “inactive” each time. Also, the Potency result in experiment [7], in experiment [8], in experiment [10], in experiment [11], in experiment [12] and in [13] was “inactive” each time. Further, the Potency entry in [14] and in experiment [15] was “inactive” in each case.
For the compound `Cc1cc(O)c(C(C)C)cc1Cl`, the Potency result in experiment [1], in experiment [2], in experiment [3], in [5], in experiment [6] and in experiment [9] was “inactive” throughout. In addition, the Potency entry in experiment [8] was “inactive”.
As for `OC(CCN1CCCCC1)(c1ccccc1)c1ccccc1`, the Potency entry in experiment [1], in experiment [2], in experiment [3], in [5], in [6] and in experiment [9] was “inactive” throughout. The Potency result in experiment [7] and in experiment [8] was “inactive” each time.
Consider `OC[C@H]1O[C@@H](n2cnc3c(=S)nc[nH]c32)[C@H](O)[C@@H]1O`, for which the Potency was 2.11 µM (active) in [1]; 9.78 µM (active) in experiment [2]; 0.55 µM (active) in experiment [4]; 2.08 µM (active) in experiment [11]; 1.17 µM (active) in experiment [12]; 3.69 µM (active) in [14]. Besides, the Potency was 2.93 µM (active) in [16], 2.33 µM (active) in experiment [17] and 10.4 µM (active) in experiment [19]. In addition, the Potency result in [3], in experiment [5], in [6], in [9], in [18] and in experiment [15] was “inactive” each time.
As to `CCCCCCCCCCCCCCNCCO`, the Potency entry in experiment [1], in [2], in [3], in experiment [5], in experiment [6] and in experiment [9] was “inactive” each time.
On to `CC(Cc1cccc(C(F)(F)F)c1)NCCOC(=O)c1ccccc1` (stereo unspecified), for which the Potency entry in experiment [1], in experiment [2], in experiment [3], in experiment [5], in [6] and in [9] was “inactive” in each case. Moreover, the Potency result in [7] and in [8] was “inactive” each time.
Turning to `COc1cc(-c2ccc(=O)[nH]n2)ccc1OC(F)F`, the Potency result in [1], in experiment [2], in experiment [3], in experiment [4], in experiment [5] and in experiment [9] was “inactive” throughout. The Potency entry in experiment [7] and in experiment [8] was “inactive” throughout.
For `CC(=O)OCC(=O)[C@@]12OC(C)(C)O[C@@H]1C[C@H]1[C@@H]3C[C@H](F)C4=CC(=O)C=C[C@]4(C)[C@@]3(F)[C@@H](O)C[C@@]12C`, the Potency result in [1], in experiment [2], in experiment [3], in experiment [5], in [6] and in [9] was “inactive” in each case. For the same compound, the Potency result in experiment [7], in experiment [8], in [10], in [12], in [13] and in experiment [14] was “inactive” throughout. Besides, the Potency result in [20], in [17], in experiment [18] and in experiment [19] was “inactive” throughout.
Consider `CC(=O)OCC(=O)[C@@]1(OC(C)=O)[C@@H](C)C[C@H]2[C@@H]3C[C@H](F)C4=CC(=O)C=C[C@]4(C)[C@@]3(F)[C@@H](O)C[C@@]21C`, for which the Potency entry in [1], in [2], in experiment [3], in experiment [4], in [5] and in experiment [6] was “inactive” throughout. The Potency entry in experiment [9], in [8], in [10], in [11], in experiment [12] and in experiment [14] was “inactive” each time. For the same compound, the Potency result in experiment [20] and in experiment [15] was “inactive” throughout.
`O=C1OC(c2ccc(O)cc2)(c2ccc(O)cc2)c2ccccc21`: the Potency entry in experiment [1], in [2], in [3], in experiment [4], in experiment [5] and in [9] was “inactive” throughout. The Potency entry in experiment [7] and in experiment [8] was “inactive” each time.
Regarding `CC(Cc1ccccc1)(NC(=O)CN)c1ccccc1` (stereo unspecified), the Potency result in experiment [1], in experiment [2], in experiment [3], in experiment [5], in [6] and in experiment [9] was “inactive” throughout.
In the case of `CCCC(=O)O[C@]1(C(=O)CO)CC[C@H]2[C@@H]3CCC4=CC(=O)CC[C@]4(C)[C@H]3[C@@H](O)C[C@@]21C`, the Potency result in experiment [1], in experiment [2], in experiment [3], in [5], in experiment [6] and in experiment [9] was “inactive” in each case. Moreover, the Potency entry in [7], in [8], in experiment [10], in experiment [11], in experiment [13] and in [14] was “inactive” each time. Besides, the Potency entry in experiment [20], in experiment [16], in [17] and in experiment [15] was “inactive” throughout.
Turning to `O=c1[nH]c(=O)n([C@H]2C[C@H](O)[C@@H](CO)O2)cc1C(F)(F)F`, the Potency in experiment [1] was 1.33 µM (active); in experiment [2] it was 13.8 µM (active). Besides, the Potency entry in experiment [3], in experiment [5], in [6] and in experiment [9] was “inactive” throughout.
Take `O=C(OCC(O)CO)c1ccccc1Nc1ccnc2cc(Cl)ccc12` (stereo unspecified): the Potency result in experiment [1], in experiment [2], in [3], in [5], in experiment [6] and in experiment [9] was “inactive” each time. In [7], the Potency entry was “inactive”.
In the case of `CN(C)CCOc1ccccc1Cc1ccccc1`, the Potency entry in experiment [1], in [2], in experiment [3], in [5], in experiment [6] and in experiment [9] was “inactive” each time. Moreover, the Potency result in experiment [8] was “inactive”.
As for `Nc1nc2ncc(CNc3ccc(C(=O)N[C@@H](CCC(=O)O)C(=O)O)cc3)nc2c(=O)[nH]1`, the Potency entry in [1], in [2], in [3], in experiment [4], in experiment [5] and in experiment [6] was “inactive” each time. The Potency result in experiment [9] and in experiment [8] was “inactive” throughout.
With `Cc1cc(N)c2cc(NC(=O)Nc3ccc4nc(C)cc(N)c4c3)ccc2n1`, the Potency entry in [1], in experiment [2], in [3], in experiment [4], in experiment [6] and in experiment [9] was “inactive” in each case. For the same compound, the Potency result in experiment [7] was “inactive”.
